This is a sample that favours compounds with a hit; in the whole collection about 18% have one here.
DT40 TDP1 CPT – growth inhibition of DT40 Tdp1-/-;hTDP1 cells with camptothecin (screen for TDP1 inhibitors) | 420,000 tested, 12% active | Potency, µM (series often up to 46.2 µM), for inactives: top-dose activity change, negative = growth inhibition, hits mostly inhibitors | AID 686979 | chicken DT40 Tdp1-/-;hTDP1 cells + 20 nM CPT, ATP luminescence, 48 h; also: potency is read from the fitted curve at half-maximal effect; nearly all actives have a fitted effect of over 55% in size
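Chicken DT40 Tdp1-/- cells complemented with human TDP1, 400 cells/well, exposed to compounds plus 20 nM camptothecin for at least 48 h at 37 C; viability read as ATP content by CellTiter-Glo luminescence.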
TDP1 block – blocks human tyrosyl-DNA phosphodiesterase 1. Q9NUW8. recombinant TDP1, AlphaScreen DNA substrate cleavage. Potency, µM (series often up to 130 µM), for the others: at the top dose activity change, negative = inhibition, most hits filed as inhibitors. 350,000 tested, 0.28% active. AID 485290; also: potency is read from the fitted curve at half-maximal effect; nearly all actives have a fitted effect of over 40% in size
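Recombinant E. coli-expressed Tdp1 (1 nM) preincubated with compound 15 min at RT, then 5'-biotin/3'-phosphotyrosine-FITC DNA substrate (15 nM) added for 5 min. AlphaScreen beads (10 ug/ml) added, 10 min RT; tyrosine-FITC cleavage read as signal loss.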
IL-1B inflam inh – inflammasome signaling inhibition, IL-1 beta readout. THP-1 LPS/ATP IL-1B secretion, AlphaLISA, 16 h; hits give low values. activity change, % at 57.5 µM. 360,000 tested, 4.7% active. AID 743279; in the data active = activity change below about -50%; inconclusive = mostly about -30% to -49%
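THP-1 cells pretreated 1 hr with compounds (up to 57.5 uM final), then stimulated with LPS (250 ng/mL final) plus ATP (1.25 mM final); secreted IL-1B measured by AlphaLISA after 16 hr, decreased signal indicating inhibition.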
CtBP-E1A inh – inhibitors of CtBP/E1A interaction | activity change, % (no concentration beside the values) | 340,000 tested, 0.49% active | AlphaScreen GST-E1A/His-CtBP binding, 1536-well; hits give low values; in the data active = activity change below about -65%; inconclusive = mostly about -30% to -63%
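Homogeneous bead-based format: GST-tagged E1A captured on glutathione donor beads, His-tagged CtBP on nickel acceptor beads; compounds precede bead addition by 2 h at 37 °C.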
TDP1 cell noCPT – qHTS for Inhibitors of human tyrosyl-DNA phosphodiesterase 1 (TDP1): qHTS in cells in absence of CPT. DT40 Tdp1-/- hTDP1 cells, no CPT, ATP luminescence, 48 h. Potency, µM (titrated, usually from 46.2 µM), without a hit: top-dose activity change, negative = growth inhibition, actives largely listed as inhibitors. 420,000 tested, 15% active; also: potency is read from the fitted curve at half-maximal effect; nearly all actives have a fitted effect of over 55% in size
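No-CPT arm: Tdp1-/-;hTDP1 DT40 cells (400/well) plus compounds, incubated ≥48 hr at 37 °C. Readout CellTiter-Glo luminescence.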
Six1-Eya2 blk – inhibitors of human Six1/Eya2 interaction; activity change, % (concentration not given with the values); AlphaScreen GST-Six1/His-Eya2 binding, biochemical; hits give low values; AID 651725; Q15475+O00167; 360,000 tested, 0.56% active; in the data active = activity change below about -65%; inconclusive = mostly about -30% to -63%
Target sequence (O00167 whole entry, looked up): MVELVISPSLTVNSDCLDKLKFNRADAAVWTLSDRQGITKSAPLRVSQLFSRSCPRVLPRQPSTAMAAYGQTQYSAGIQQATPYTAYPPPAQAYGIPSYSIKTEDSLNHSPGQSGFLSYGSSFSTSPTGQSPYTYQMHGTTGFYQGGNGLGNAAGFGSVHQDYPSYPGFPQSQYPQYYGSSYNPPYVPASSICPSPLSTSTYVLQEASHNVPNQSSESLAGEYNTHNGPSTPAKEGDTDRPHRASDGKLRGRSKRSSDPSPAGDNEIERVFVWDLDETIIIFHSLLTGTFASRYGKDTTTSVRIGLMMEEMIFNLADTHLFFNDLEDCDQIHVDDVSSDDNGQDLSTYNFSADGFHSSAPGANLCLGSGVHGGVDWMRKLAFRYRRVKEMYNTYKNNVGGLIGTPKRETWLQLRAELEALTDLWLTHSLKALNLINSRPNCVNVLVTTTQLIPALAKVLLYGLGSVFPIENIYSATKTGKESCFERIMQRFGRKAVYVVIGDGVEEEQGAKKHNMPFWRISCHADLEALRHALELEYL
Target sequence (Q15475 whole entry, looked up): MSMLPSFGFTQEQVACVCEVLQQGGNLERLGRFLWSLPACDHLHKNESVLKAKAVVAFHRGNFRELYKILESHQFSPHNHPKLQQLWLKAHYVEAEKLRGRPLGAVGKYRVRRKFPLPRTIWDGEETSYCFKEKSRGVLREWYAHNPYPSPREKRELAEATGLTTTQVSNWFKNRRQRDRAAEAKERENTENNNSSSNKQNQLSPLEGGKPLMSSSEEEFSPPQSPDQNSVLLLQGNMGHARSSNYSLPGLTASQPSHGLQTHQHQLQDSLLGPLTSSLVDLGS
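Six1/Eya2 binding was read as AlphaScreen signal after compounds were pinned into GST-Six1 plus His-tagged Eya2 (5X stock 250/500 nM) in pH 8.0 Tris/NaCl/TCEP buffer, beads added, then incubated 1 h, 37 C, dark.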
The depositor's hits bear a star; ? = inconclusive; . = no result shown; ! = a repeat was not active; [ ] = dose if it differs, or a comment. Unless noted, calls follow the shape of the dose curve; as a rule, active = well fitted curve in the direction sought with a large enough effect; inconclusive = small, poorly fitted or top-dose-only effect, or another doubt; inactive = no such curve, though single readings can be large; an effect the other way counts as inactive or inconclusive. % is scaled to controls: 0 for no effect and ±100 for the full control effect.

SMILES | DT40 TDP1 CPT | TDP1 block | IL-1B inflam inh | CtBP-E1A inh | TDP1 cell noCPT | Six1-Eya2 blk
CN1/C(=C\C(=O)C[n+]2cccc(Br)c2)C(C)(C)c2ccccc21 | 4.6µM* | 3% | -2 | -2 | 5.8µM* | -2
CCC(c1nnnn1Cc1ccco1)N1CCN(C(=O)c2ccco2)CC1 (configuration not stated) | -16% | 4% | 5 | -3 | -15% | -2
CN1CCCNc2nc3ccccc3nc21 | -3% | . | -4 | 4 | 25% | 1
COC(=O)c1cccc(-n2c(CCC(=O)O)ccc2-c2cccs2)c1 | -17% | 7% | 14 | 0 | 6% | 1
Cc1ccc(N2C(=O)c3cccc4c([N+](=O)[O-])ccc(c34)C2=O)c2cccnc12 | 0.82µM* | . | 13 | . | 0.73µM* | 1
COc1ccc2nc(SCc3nc(N)nc(Nc4ccccc4)n3)[nH]c2c1 | ? | 6% | -4 | -3 | 16µM* | -10
Cc1cccc(NC(=O)Nc2nnc(N(C)C3CCCCC3)s2)c1C | -2% | 0% | . | . | ? | .
COc1ccc(OCc2cc(C(=O)N(Cc3nccn3C)C(C)C)no2)c2ccccc12 | 21µM* | 11% | -2 | . | 12µM* | -11
COc1ccccc1N1CCN(C(=O)CCn2c(=O)[nH]c3ccsc3c2=O)CC1 | -5% | -2% | 33 | 4 | -8% | -2
Cc1ccc(NC2c3ccccc3C(=O)N2c2cccnc2)cc1 (configuration not stated) | 7% | 4% | 76 | -1 | 4% | -1
COCCNC(=O)C1CCN(C(=O)c2cc3sccc3n2Cc2ccc(Cl)cc2)CC1 | 5.2µM* | 0% | . | . | 2.6µM* | .
O=C(c1ccco1)N1CCN(C(=O)c2ccco2)C1=S | 2.6µM* | . | -100* | 0 | 5.8µM* | 2
CC(C)Cn1c(C(C)C)nc([N+](=O)[O-])c1S(=O)(=O)c1ccc(F)cc1 | 2.3µM* | 3% | -89* | 0 | 3.3µM* | 2
CCCC(O)(CCC)C(=O)NN(C(=O)CCl)c1ccccc1 | 12µM* | 5% | ? | 1 | 10µM* | -2
CCCCCN(C(=O)CCC(=O)OCc1ccc(Cl)cc1Cl)c1c(N)n(CCCC)c(=O)[nH]c1=O | ? | . | -66* | 0 | ? | -7
CCOc1cccc(-c2cc(C(=O)Nc3ccon3)c3ccccc3n2)c1 | ? | 5% | -11 | -9 | 9.2µM* | -15
COc1cc2ccccc2cc1C(=O)N1CCN(c2nc3c(C)cc(C)cc3s2)CC1 | ? | 8% | . | . | 18µM* | .
Nc1c(C(=O)Nc2ccc(Cl)c(C(=O)O)c2)sc2nc3c(cc12)CCCC3 | -1% | 1% | 10 | -78* | 15% | -74*
CCOc1ccc(NC(=O)CN(C)C(=O)c2cc(S(=O)(=O)N3CCCCCC3)ccc2OC)cc1OCC | -3% | . | 5 | 2 | -6% | 4
COc1cc(/C=C/C(=O)O)cc(S(=O)(=O)Nc2ccc3nc(SC)sc3c2)c1OC | -5% | 5% | 15 | -1 | 15% | -2
CCOc1ccc(CCNC(=O)c2cc3c(=O)[nH]c4ccc(C)cc4c3s2)cc1OCC | 4.1µM* | 9% | . | . | 18µM* | .
CCC(C)Sc1cccc(-c2nc3cc(C)ccn3c2NC2CCCCC2)c1 (configuration not stated) | 16µM* | 1% | -82*! | -1 | 15µM* | -22
COC(=O)[C@@]12C[C@@H](CC(=O)N3CCOCC3)C(=O)N(CCc3ccc(OC)c(OC)c3)C1=CCC(C)(C)C2 | 7% | . | -23 | 3 | 9% | 0
CC1(C)CC(=O)C(C(=O)c2ccccc2)C(=O)C1 | 0% | 3% | 12 | -8 | -2% | -6
COc1ccc([C@H]2CC(=O)C=C(c3ccc(-c4ccccc4)c(F)c3)C2)cc1 | -16% | 2% | 6 | . | -3% | 0
SMILES | DT40 TDP1 CPT | TDP1 block | IL-1B inflam inh | CtBP-E1A inh | TDP1 cell noCPT | Six1-Eya2 blk
O=C(/C=C/c1ccc(-c2cccc([N+](=O)[O-])c2)o1)N1CCOCC1 | 16µM* | 3% | -1 | -6 | 18µM* | -22
CCOC(=O)C1=C(C)NC(=S)N(C(C)=O)C1c1ccc(Cl)cc1 (configuration not stated) | 16µM* | 14%[56.1 µM] | -15 | -16 | -13% | -9
O=C(N/N=C/C=C/c1ccccc1)c1cccc(Br)c1 | ? | 8% | -26 | -13 | 21µM* | -8
CCCCCCC[n+]1ccc(/C=C/c2c(C)[nH]c3ccccc23)c2ccccc21 | 1.3µM* | . | . | . | 1.3µM* | .
O=C1CCCc2c1cnc1ncnn21 | 2% | 5% | -11 | 2 | 6% | 5
CCc1cc(C(=O)Nc2cc(S(=O)(=O)N(CC)CC)ccc2N2CCN(C)CC2)sc1C | -2% | 2%[0.505 µM] | -2 | 4 | -22% | -9
Cc1ccc(S(=O)(=O)N(C)C)cc1NC(=O)c1cc(C(C)(C)C)nn1Cc1ccccc1 | 23µM* | 0% | -11 | -23 | ? | 5
COc1ccc(CN2CC[C@H]3C=CC[C@@H](C(=O)Nc4ccccc4)[C@H]3C2=O)cc1OC | ? | . | . | . | 10µM*! | .
COc1ccc(-c2nnc(Sc3nc4ccccc4o3)c3ccccc23)cc1 | ? | 2% | -101* | 10 | 20µM* | -9
CCN(CC)S(=O)(=O)c1ccc2oc(C(=O)Nc3ccc(OC)cc3OC)c(C)c2c1 | 18µM* | 6% | 6 | -2 | 12µM* | -1
COc1ccc(NC(=O)c2ccc([N+](=O)[O-])o2)cc1 | 16µM* | 3% | -96* | 3 | 23µM* | 0
CCCCCN(C(=O)CCC(=O)OCc1ccccc1Cl)c1c(N)n(CCCC)c(=O)[nH]c1=O | ? | 4% | 0 | 1 | -18% | 24
O=C(Nc1sc2c(c1C(=O)NCCO)CCCC2)c1ccco1 | -7% | . | -59* | -3 | -5% | -5
O=C(Nc1ccc(Cl)c(S(=O)(=O)N2CCOCC2)c1)c1cc(-c2ccccn2)nc2ccccc12 | ? | 0% | ? | -18 | 23µM* | -9
COc1ccc(C#CC2=CC(=O)CC(C)(C)C2)cc1 | ? | . | 0 | 4 | ? | -4
Cc1ccc(-n2cnc(N)c2C(=O)c2cccc([N+](=O)[O-])c2)cc1 | ? | 4% | . | -11 | 29µM* | -7
Cn1c(NCCN2CCCC2)nc2cc(-c3ccccc3)sc2c1=O | ? | . | -27 | 1 | ? | -3

Screening data: PubChem BioAssay, National Center for Advancing Translational Sciences (NCATS)
